Test results published in PubChem BioAssay (EPA / NIEHS).
Several values for one entry are separate records, joined by “and”; a condition that tells them apart may be missing. Identical values can stand only once. More than one record can exist for a structure, and the calls need not agree. Activity calls are given as the source filed them. Rule for the calls: active = hit-call score of the fitted dose curve at least 0.9, where 1 is the maximum; inactive = score below 0.9.

Columns and labels:
[1] = target: Transcription factor E2F1 (Homo sapiens) (UniProt Q01094); assay: ATG_E2F_CIS: Attagene CIS-FACTORIAL HepG2 Assay for human E2F Transcription Factor 1 (AID 2282935); conditions: HepG2 Attagene cis-reporter, E2F reporter RNA transcripts; actives raise or lower the signal
Procedure, shortened: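 In this cis-factorial format, endogenous factor activity drives transfected reporters in HepG2; transcripts collected at 24 h are quantified by fluorescence after RT-PCR and capillary separation.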

[2] = ATG_E_Box_CIS: Attagene CIS-FACTORIAL HepG2 Assay for human Enhancer Box (E-box) (AID 2282936); conditions: HepG2 E-box cis-reporter transcription, actives raise or lower the signal
Procedure, shortened: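 Measured 24 h post-dosing in HepG2 cells transfected with multiple cis-regulated reporter units, signal being reporter mRNA induction detected by fluorescent RT-PCR with capillary electrophoresis; gain or loss fitted against DMSO.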

[3] = ATG_M_61_CIS: Attagene CIS-FACTORIAL HepG2 Assay for M61 Transcription Factor (Internal Marker) (AID 2282937); conditions: HepG2 Attagene CIS-FACTORIAL M61 internal marker reporter; actives raise or lower the signal
Procedure, shortened: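 HepG2 cells transiently transfected with multiplexed cis-promoter reporter units reporting endogenous transcription factor activity, measured 24 h after dosing. Reporter mRNA quantified by RT-PCR and capillary electrophoresis; bidirectional fit against DMSO baseline.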

[4] = ATG_EGR_CIS: Attagene CIS-FACTORIAL HepG2 Assay for human Early Growth Response 1 (EGR1) (AID 2282938); conditions: HepG2 Attagene CIS-FACTORIAL EGR reporter mRNA; actives raise or lower the signal
Procedure, shortened: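 HepG2 cells transiently transfected with cis-element-driven multiplexed reporter units, dosed for 24 h. EGR1-element reporter mRNA quantified by RT-PCR, 6-FAM labelling, HpaI digestion and capillary electrophoresis; bidirectional fit versus DMSO.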

[5] = ATG_M_19_CIS: Attagene CIS-FACTORIAL HepG2 Assay for M19 Transcription Factor (Internal Marker) (AID 2282939); conditions: HepG2 Attagene CIS-FACTORIAL M19 internal marker reporter; actives raise or lower the signal
Procedure, shortened: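 Signals come from fluorescence of labelled reporter-specific PCR fragments resolved by capillary electrophoresis, following 24 h treatment of HepG2 cells transfected with cis-promoter reporter units; activity was fitted in both directions relative to DMSO.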

[6] = ATG_ERE_CIS: Attagene CIS-FACTORIAL HepG2 Assay for Estrogen Response Element (ERE) (AID 2282940); conditions: HepG2 ERE cis-reporter, Attagene RNA transcript; actives raise or lower the signal
Procedure, shortened: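 Fluorescence of capillary-separated, FAM-labelled reporter cDNA fragments indicates reporter mRNA levels in HepG2 cells exposed to chemicals for 24 h. Transient transfection with cis-regulated units; data fitted in both directions against DMSO.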

[7] = ATG_Ets_CIS: Attagene CIS-FACTORIAL HepG2 Assay for human Erythroblast Transformation Specific (ETS) (AID 2282941); conditions: HepG2 ETS cis-reporter transcription, actives raise or lower the signal
Procedure, shortened: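 RT-PCR/capillary electrophoresis fluorescence read-out of reporter mRNA; HepG2 transient multi-reporter transfection; 24 h compound exposure; gain or loss of signal fitted bidirectionally relative to DMSO.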

[8] = target: Hepatocyte nuclear factor 3-beta (Homo sapiens) (UniProt Q9Y261); assay: ATG_FoxA2_CIS: Attagene CIS-FACTORIAL HepG2 Assay for human Forkhead box A2 (FOXA2) (AID 2282942); conditions: HepG2 cis-reporter transcription factor activity, 24 h; actives raise or lower the signal
Procedure, shortened: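 HepG2 transiently transfected with a multiplexed cis-promoter reporter library read endogenous FOXA2 activity. After 24 h compound exposure, reporter mRNA was quantified by RT-PCR, HpaI digestion and capillary electrophoresis. Bidirectional fit against DMSO.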

[9] = ATG_FoxO_CIS: Attagene CIS-FACTORIAL HepG2 Assay for human Forkhead box O (FoxO) (AID 2282943); conditions: HepG2 Attagene cis-reporter, FoxO element, mRNA; actives raise or lower the signal
Procedure, shortened: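 HepG2 cells transiently transfected with cis-promoter-driven multiple reporter transcription units; 24 h after chemical dosing, reporter mRNA quantified by RT-PCR, fluorescent primer extension, HpaI digestion and capillary electrophoresis. Bidirectional fitting versus DMSO baseline.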

[10] = ATG_GATA_CIS: Attagene CIS-FACTORIAL HepG2 Assay for human GATA Binding Protein (AID 2282944); conditions: HepG2 GATA cis-element reporter, Attagene multiplex mRNA; actives raise or lower the signal
Procedure, shortened: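 After transfecting HepG2 cells with multiple cis-regulated reporter units, chemicals are dosed for 24 h; isolated RNA undergoes RT-PCR and fluorescent labeling before capillary electrophoresis, with activity expressed against DMSO.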

[11] = ATG_GLI_CIS: Attagene CIS-FACTORIAL HepG2 Assay for human Zinc Finger Protein GLI1 (AID 2282945); conditions: HepG2, Attagene cis-factorial reporter mRNA, GLI element; actives raise or lower the signal
Procedure, shortened: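 HepG2 cells transiently transfected with cis-promoter multiplexed reporter units report endogenous transcription factor activity. After 24 h chemical exposure, reporter mRNA was quantified by RT-PCR, 6-FAM labelling, HpaI digestion and capillary electrophoresis, with bidirectional fitting against DMSO.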

[12] = target: Bile acid receptor (Homo sapiens) (UniProt Q96RI1); assay: ATG_IR1_CIS: Attagene CIS-FACTORIAL HepG2 Assay for human Nuclear Receptor Subfamily 1 Group H Member 4 (NR1H4), IR1 submotif (AID 2282946); conditions: IR1 reporter transcription, actives raise or lower the signal
Procedure, shortened: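 Readout: reporter transcript levels by RT-PCR with fluorescent capillary electrophoresis, from HepG2 cells transiently transfected with multiplexed cis-regulated reporters and dosed 24 h. Gain- or loss-of-signal fitted versus DMSO negative control.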

[13] = ATG_GRE_CIS: Attagene CIS-FACTORIAL HepG2 Assay for human Glucocorticoid Response Elements (GRE) (AID 2282947); conditions: HepG2 GRE cis-reporter, Attagene multiplex mRNA; actives raise or lower the signal
Procedure, shortened: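 HepG2, transient cis-reporter transfection, 24 h. Reporter mRNA: RT-PCR then CE, fluorescence. Fit both directions vs DMSO.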

[14] = ATG_ISRE_CIS: Attagene CIS-FACTORIAL HepG2 Assay for human Interferon Regulatory Factor 1 (IRF1) binding to an Interferon-Stimulated Response Element (ISRE) (AID 2282948); conditions: HepG2 ISRE cis-reporter (Attagene), mRNA transcription readout; actives raise or lower the signal
Procedure, shortened: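 Read-out: fluorescent RT-PCR products resolved by capillary electrophoresis, reporting endogenous transcription factor activity via ISRE-driven reporter mRNA in transfected HepG2 cells dosed for 24 h; gain or loss fitted relative to DMSO.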

[15] = ATG_M_32_CIS: Attagene CIS-FACTORIAL HepG2 Assay for M32 Transcription Factor (Internal Marker) (AID 2282949); conditions: HepG2 Attagene cis-factorial M32 reporter, mRNA; actives raise or lower the signal;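 note: background control marker of the multiplexed CIS panel rather than a real target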
Procedure, shortened: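 Transient MRTU transfection of HepG2; 24 h compound treatment; TriZol RNA, oligo(dT) RT, reporter PCR, 6-FAM primer extension, HpaI cut, CE. Gain/loss of signal vs DMSO.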

[16] = ATG_M_06_CIS: Attagene CIS-FACTORIAL HepG2 Assay for M06 Transcription Factor (Internal Marker) (AID 2282950); conditions: HepG2 Attagene CIS-FACTORIAL M06 internal marker reporter; actives raise or lower the signal
Procedure, shortened: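 HepG2 liver cells, 24 h exposure. Reporter transcripts from transfected cis-element constructs quantified by RT-PCR/capillary electrophoresis fluorescence. Bidirectional curve fit against DMSO.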

[17] = target: Hypoxia-inducible factor 1-alpha (Homo sapiens) (UniProt Q16665); assay: ATG_HIF1a_CIS: Attagene CIS-FACTORIAL HepG2 Assay for human Hypoxia Inducible Factor 1 (HIF1A) (AID 2282951); conditions: HepG2 Attagene cis-factorial HIF1a reporter transcription; actives raise or lower the signal
Procedure, shortened: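 HepG2 cells transiently transfected with multiple cis-regulated reporter transcription units measure endogenous transcription factor activity. After 24 h exposure, reporter mRNA is quantified by RT-PCR with 6-FAM labelling, HpaI digestion and capillary electrophoresis. Bidirectional fitting against DMSO.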

[18] = target: Hepatocyte nuclear factor 6 (Homo sapiens) (UniProt Q9UBC0); assay: ATG_HNF6_CIS: Attagene CIS-FACTORIAL HepG2 Assay for human Hepatocyte Nuclear Factor 6 (HNF6) (AID 2282952); conditions: HepG2 Attagene cis-factorial HNF6 reporter transcription; actives raise or lower the signal
Procedure, shortened: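 Readout: fluorescent reporter-transcript fragments resolved by capillary electrophoresis after RT-PCR, reflecting endogenous factor activity in transfected HepG2. Exposure 24 h. Gain or loss of signal fitted bidirectionally against DMSO.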

[19] = target: Heat shock factor protein 1 (Homo sapiens) (UniProt Q00613); assay: ATG_HSE_CIS: Attagene CIS-FACTORIAL HepG2 Assay for human Heat Shock Transcription Factor 1 (HSE) (AID 2282953); conditions: HepG2 HSE cis-reporter, Attagene RNA transcription; actives raise or lower the signal
Procedure, shortened: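 Endogenous transcription factor activity captured via cis-promoter reporter units transfected into HepG2; treatment lasted 24 h. Fluorescence intensity of reporter fragments analysed with bidirectional curve fitting, DMSO baseline.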

[20] = ATG_MRE_CIS: Attagene CIS-FACTORIAL HepG2 Assay for human Metal Responsive Element (MRE) (AID 2282954); conditions: HepG2 MRE cis-reporter transcription, Attagene multiplex; actives raise or lower the signal
Procedure, shortened: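 Readout: capillary electrophoresis of 6-FAM-labelled, HpaI-digested RT-PCR reporter products. System: HepG2 cells carrying transient multiplexed cis reporters, dosed 24 h. Analysis: bidirectional fit, DMSO baseline.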

Measured: AC50

Hepatocyte nuclear factor 3-beta (Homo sapiens), sequence (Q9Y261 whole entry, looked up): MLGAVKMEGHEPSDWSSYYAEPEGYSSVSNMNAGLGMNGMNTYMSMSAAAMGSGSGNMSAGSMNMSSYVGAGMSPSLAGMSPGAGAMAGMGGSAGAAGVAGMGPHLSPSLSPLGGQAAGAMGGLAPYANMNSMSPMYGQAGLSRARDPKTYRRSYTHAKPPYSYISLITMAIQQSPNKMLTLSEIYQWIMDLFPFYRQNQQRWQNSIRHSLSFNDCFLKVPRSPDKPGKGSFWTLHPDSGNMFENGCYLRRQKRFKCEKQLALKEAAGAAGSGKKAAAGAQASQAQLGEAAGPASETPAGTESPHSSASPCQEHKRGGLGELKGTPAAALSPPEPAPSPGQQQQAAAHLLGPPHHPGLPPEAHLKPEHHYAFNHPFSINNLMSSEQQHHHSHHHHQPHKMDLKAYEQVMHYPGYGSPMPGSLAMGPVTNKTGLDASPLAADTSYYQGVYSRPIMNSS
Hepatocyte nuclear factor 6 (Homo sapiens), sequence (Q9UBC0 whole entry, looked up, the tested form may be a part): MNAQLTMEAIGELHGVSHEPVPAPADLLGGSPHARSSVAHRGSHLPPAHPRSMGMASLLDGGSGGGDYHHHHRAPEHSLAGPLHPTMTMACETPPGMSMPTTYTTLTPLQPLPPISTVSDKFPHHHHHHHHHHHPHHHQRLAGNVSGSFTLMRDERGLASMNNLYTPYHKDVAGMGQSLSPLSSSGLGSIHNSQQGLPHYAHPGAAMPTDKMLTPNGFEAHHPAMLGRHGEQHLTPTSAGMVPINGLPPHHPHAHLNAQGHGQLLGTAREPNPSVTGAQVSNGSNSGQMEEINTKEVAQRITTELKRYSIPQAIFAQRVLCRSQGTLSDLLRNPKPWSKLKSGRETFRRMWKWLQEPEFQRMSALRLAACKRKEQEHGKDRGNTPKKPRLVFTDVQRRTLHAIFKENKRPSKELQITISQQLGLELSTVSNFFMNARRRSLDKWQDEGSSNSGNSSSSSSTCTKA
Bile acid receptor (Homo sapiens), sequence (Q96RI1 whole entry, looked up): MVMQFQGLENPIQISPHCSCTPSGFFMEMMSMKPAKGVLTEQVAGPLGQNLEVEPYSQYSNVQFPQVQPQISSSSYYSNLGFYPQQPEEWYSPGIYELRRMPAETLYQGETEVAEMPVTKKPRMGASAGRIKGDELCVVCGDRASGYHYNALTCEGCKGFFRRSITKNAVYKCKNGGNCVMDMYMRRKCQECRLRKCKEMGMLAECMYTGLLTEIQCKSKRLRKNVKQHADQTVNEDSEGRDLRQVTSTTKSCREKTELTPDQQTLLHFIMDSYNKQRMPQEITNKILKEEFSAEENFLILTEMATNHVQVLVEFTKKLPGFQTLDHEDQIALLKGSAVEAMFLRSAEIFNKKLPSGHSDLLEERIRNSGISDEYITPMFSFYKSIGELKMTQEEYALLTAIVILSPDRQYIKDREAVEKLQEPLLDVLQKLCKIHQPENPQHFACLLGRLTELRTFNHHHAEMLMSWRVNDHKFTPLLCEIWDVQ
Hypoxia-inducible factor 1-alpha (Homo sapiens), sequence (Q16665 whole entry, looked up): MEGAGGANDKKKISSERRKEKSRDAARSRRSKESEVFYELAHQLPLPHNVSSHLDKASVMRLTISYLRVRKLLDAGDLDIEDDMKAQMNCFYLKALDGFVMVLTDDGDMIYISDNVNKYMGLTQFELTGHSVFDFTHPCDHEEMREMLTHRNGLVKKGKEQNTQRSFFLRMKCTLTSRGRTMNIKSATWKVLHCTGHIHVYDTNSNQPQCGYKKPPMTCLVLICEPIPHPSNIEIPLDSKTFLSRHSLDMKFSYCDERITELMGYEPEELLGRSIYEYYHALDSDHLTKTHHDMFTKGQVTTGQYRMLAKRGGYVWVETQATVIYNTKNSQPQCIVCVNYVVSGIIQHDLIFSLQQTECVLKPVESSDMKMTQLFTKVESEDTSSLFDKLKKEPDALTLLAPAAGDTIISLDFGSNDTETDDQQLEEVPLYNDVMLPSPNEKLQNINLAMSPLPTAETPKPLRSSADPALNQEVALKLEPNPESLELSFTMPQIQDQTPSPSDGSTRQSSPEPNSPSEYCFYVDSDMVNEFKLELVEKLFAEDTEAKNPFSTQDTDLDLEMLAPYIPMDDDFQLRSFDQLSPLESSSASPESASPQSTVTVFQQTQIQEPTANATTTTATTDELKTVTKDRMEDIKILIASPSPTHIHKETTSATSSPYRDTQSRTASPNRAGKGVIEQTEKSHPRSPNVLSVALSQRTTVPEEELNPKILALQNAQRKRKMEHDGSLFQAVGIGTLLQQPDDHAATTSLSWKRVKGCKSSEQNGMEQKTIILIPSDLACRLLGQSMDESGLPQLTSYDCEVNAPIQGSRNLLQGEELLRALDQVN
Transcription factor E2F1 (Homo sapiens), sequence (Q01094 whole entry, looked up): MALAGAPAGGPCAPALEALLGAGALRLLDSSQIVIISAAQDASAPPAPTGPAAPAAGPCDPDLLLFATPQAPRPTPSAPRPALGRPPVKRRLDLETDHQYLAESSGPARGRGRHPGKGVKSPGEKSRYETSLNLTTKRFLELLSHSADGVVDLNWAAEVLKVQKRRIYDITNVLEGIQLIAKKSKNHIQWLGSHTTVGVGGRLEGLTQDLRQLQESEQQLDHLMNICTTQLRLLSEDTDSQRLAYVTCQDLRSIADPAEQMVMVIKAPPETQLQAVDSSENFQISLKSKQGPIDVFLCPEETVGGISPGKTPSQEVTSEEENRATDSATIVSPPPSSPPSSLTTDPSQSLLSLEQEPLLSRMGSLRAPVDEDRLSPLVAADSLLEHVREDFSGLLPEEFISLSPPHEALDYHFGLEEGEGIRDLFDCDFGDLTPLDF
Heat shock factor protein 1 (Homo sapiens), sequence (Q00613 whole entry, looked up, the tested form may be a part): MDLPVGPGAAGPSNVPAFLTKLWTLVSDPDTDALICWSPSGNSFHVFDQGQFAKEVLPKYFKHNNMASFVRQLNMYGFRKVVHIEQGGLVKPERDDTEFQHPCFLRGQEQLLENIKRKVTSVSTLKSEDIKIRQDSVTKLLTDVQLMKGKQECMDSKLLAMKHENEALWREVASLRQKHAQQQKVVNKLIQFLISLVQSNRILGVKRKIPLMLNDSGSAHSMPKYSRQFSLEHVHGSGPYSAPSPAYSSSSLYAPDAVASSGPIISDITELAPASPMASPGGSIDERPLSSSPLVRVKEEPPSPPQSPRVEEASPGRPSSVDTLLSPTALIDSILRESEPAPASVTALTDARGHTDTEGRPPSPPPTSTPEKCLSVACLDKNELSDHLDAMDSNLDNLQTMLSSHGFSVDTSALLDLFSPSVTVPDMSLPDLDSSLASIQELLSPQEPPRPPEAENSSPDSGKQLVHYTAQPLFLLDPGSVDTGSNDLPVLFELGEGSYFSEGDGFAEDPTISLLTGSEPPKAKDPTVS

CCC(O)=C1C(=O)CC(C(=O)O)CC1=O (stereo not drawn)
inactive: all assays above

C#CCOC(=O)[C@@H](C)Oc1ccc(Oc2ncc(Cl)cc2F)cc1
not listed: [19]
inactive: all other assays above

COC(=O)c1c(Cl)nn(C)c1S(=O)(=O)NC(=O)Nc1nc(OC)cc(OC)n1
inactive: all assays above

OB(O)O
inactive: all assays above

CCOC(=O)c1ccc(O)cc1
inactive: [1] | [2] | [3] | [4] | [5] | [7] | [8] | [9] | [10] | [11] | [12] | [13] | [14] | [15] | [16] | [17] | [18] | [19] | [20]
active: [2] 167 µM

CC(=O)[C@H]1CC[C@H]2[C@@H]3CCC4=CC(=O)CC[C@]4(C)[C@H]3CC[C@]12C
active: [1] 68.4 µM | [4] 22.6 µM and 50.7 µM and 26.7 µM | [6] 1.27 µM [middle of 4 runs] | [9] 154 µM | [10] 152 µM | [14] 46.4 µM | [18] 182 µM | [19] 60 µM and 149 µM | [20] 33.4 µM and 38.9 µM and 117 µM
inactive: [1] | [3] | [4] | [5] | [7] | [8] | [9] | [10] | [11] | [14] | [15] | [16] | [18] | [19] | [20]
